Bioassay records: PubChem BioAssay, several laboratories
The list is not random: actives were taken first. Their share in the collection is about 2.2%.
APP 5UTR inh = inhibitors of APP translation via 5'UTR reporter, primary screen, APP 5'UTR luciferase, SH-SY5Y cells; inhibition, % at 2 µM; AID 1285, 2008; SH-SY5Y APP 5'UTR-luciferase reporter, luminescence; hit rate 0.82% among 190,000;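 active = inhibition above a set limit, derived from the sample mean plus 3 SD, cut at about 45% in these data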
KLF5 inhibitor = KLF5 expression inhibitors, primary screen, DLD-1 cells, luminescence; DLD-1 KLF5 promoter-luciferase reporter; inhibition, % at 5 µM; hit rate 0.23% among 290,000; AID 1700, 2009;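 active = inhibition above a per-plate limit of that plate's mean compound inhibition plus 3 SD, cut at about 60% in these data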;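 note: 0% = DMSO wells and 100% = LY294002 at 200 µM; higher means less KLF5 promoter-driven luciferase light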
aSyn 5UTR inh = MLPCN primary screen, SNCA 5' untranslated region; alpha-synuclein 5'UTR reporter, inhibitor activity; inhibition, % (tested at 7.5 µM); hit rate 0.82% among 300,000; AID 1813, 2009; in the data active = inhibition above about 60%;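 note: H4 neuroglioblastoma cells stably carrying SNCA 5'UTR luciferase fusion; 0% = DMSO wells and 100% = positive control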
BaF3 parental = parental Ba/F3 cell viability inhibition, counter-screen for JAK2V617F inhibitor project, murine pro-B, CellTiter-Glo luminescence; hit rate 1.1% among 220,000; CellTiter-Glo ATP luminescence; inhibition, % at 5.6 µM; AID 1486, 2009;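 active = inhibition above a per-campaign cutoff, the mean inhibition of all tested compounds plus 3 SD, cut at about 27% in these data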;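 note: 0% = DMSO wells and 100% = JAK Inhibitor I control wells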
IEC-6 cytotox = cytotoxicity in IEC-6 intestinal epithelial cells, primary screen, cytotoxicity control for KLF5 inhibitor project, cell-based, luminescence. IEC-6 cytotoxicity, luminescence viability. inhibition, % at 5 µM. hit rate 0.78% among 290,000. AID 1825, 2009;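 note: 0% = plate median of test compound wells and 100% = cytotoxic reference compound wells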
Ba/F3 V617F tox = reduced viability of JAK2V617F-dependent Ba/F3 cells, primary screen, JAK2V617F inhibitor project, cell-based, Ba/F3 EpoR-JAK2V617F, luminescence; AID 1446, 2008; ATP luminescence; hit rate 1.1% among 220,000; inhibition, % at 5.6 µM;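 active = inhibition above the campaign mean plus 3 SD over all tested compounds, cut at about 24% in these data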;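 note: cytokine-independent growth of Ba/F3 cells driven by EpoR plus mutant JAK2; 0% = DMSO-treated cells and 100% = JAK inhibitor I control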
IEC-6 tox confirm = cytotoxic compounds in IEC-6 epithelial cells, confirmation, cytotoxicity control, cell-based, luminescence; hit rate 63% among 1,900; IEC-6 rat intestinal epithelial viability; shares compounds with IEC-6 cytotox; inhibition, % at 5 µM;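 note: 0% = vehicle and 100% = reference cytotoxic drug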
Active calls of the source: *. Cut-off read from the data, not from the text of the source, unless noted: active = inhibition above about 22%; inactive = the rest.

What do the screens show for `CCOc1ccc(-n2c(-c3ccc(OC)cc3)c[n+]3c2CCCCC3)cc1`?
APP 5UTR inh: 7; KLF5 inhibitor: -16; aSyn 5UTR inh: 20; BaF3 parental: 74*; IEC-6 cytotox: 22*; Ba/F3 V617F tox: 97*; IEC-6 tox confirm: 27*

What do the screens show for `CCc1ccc2oc(C(=O)N3CCN(c4ccccc4OC)CC3)cc(=O)c2c1`?
KLF5 inhibitor: 8; aSyn 5UTR inh: -4; IEC-6 cytotox: 31*; IEC-6 tox confirm: 55*

What do the screens show for `Cc1ccc(/C=C/C(=O)c2ccccc(=O)c2O)cc1C`?
APP 5UTR inh: -4; KLF5 inhibitor: -36; aSyn 5UTR inh: 3; BaF3 parental: 3; IEC-6 cytotox: -4; Ba/F3 V617F tox: -3

How did CC(C)CC(=O)NC(c1ccccc1Cl)c1c(O)ccc2ccccc12 (stereo not given) do in these assays?
APP 5UTR inh: -2; KLF5 inhibitor: -24; aSyn 5UTR inh: -21; BaF3 parental: 7; IEC-6 cytotox: -7; Ba/F3 V617F tox: 2

How did C[C@@H](NC(=O)C1(c2ccccc2)CCN(C(=O)OC(C)(C)C)CC1)C(=O)N[C@@H](C(=O)O)c1ccccc1 do in these assays?
KLF5 inhibitor: -6; aSyn 5UTR inh: 17; IEC-6 cytotox: -3

How did CC(=O)/C(C#N)=C1\NC(=O)C(Cc2ccc(C)c(C)c2)S1 (stereo not given) do in these assays?
APP 5UTR inh: -30; KLF5 inhibitor: 29; aSyn 5UTR inh: 5; BaF3 parental: 5; IEC-6 cytotox: 78*; Ba/F3 V617F tox: -2; IEC-6 tox confirm: 50*

How did NNC(=O)c1[nH]c2ccc([N+](=O)[O-])cc2c1-c1ccccc1 do in these assays?
KLF5 inhibitor: -3; aSyn 5UTR inh: -1; IEC-6 cytotox: 91*; IEC-6 tox confirm: -3

What do the screens show for `C/C(=N\NC(=O)c1n[nH]c2c1CCC2)c1ccco1`?
KLF5 inhibitor: 61; aSyn 5UTR inh: 44; BaF3 parental: 86*; IEC-6 cytotox: 79*; Ba/F3 V617F tox: 83*; IEC-6 tox confirm: 10

Results for COc1ccc(C2CC(=O)N3C(=C2C#N)SCC3(O)c2ccccc2)cc1 (stereo not given) ?
APP 5UTR inh: -20; KLF5 inhibitor: 1; aSyn 5UTR inh: 23; BaF3 parental: -1; IEC-6 cytotox: 5; Ba/F3 V617F tox: -5

Results for COC(=O)c1[nH]c2c(c1C)C(=O)CC(c1cccs1)C2 (stereo not given) ?
APP 5UTR inh: 95*; KLF5 inhibitor: 45; aSyn 5UTR inh: 85*; BaF3 parental: 82*; IEC-6 cytotox: 84*; Ba/F3 V617F tox: 79*; IEC-6 tox confirm: 50*

How did Oc1nc(Nc2ccc(F)cc2)sc1/C=C1\C=Nc2ccccc21 do in these assays?
KLF5 inhibitor: -36; aSyn 5UTR inh: -15; BaF3 parental: 3; IEC-6 cytotox: -2; Ba/F3 V617F tox: -2

What do the screens show for `CCN(CC)CCNC(=O)c1cc2c(-c3ccc(Cl)cc3)nn(C)c2s1`?
APP 5UTR inh: 9; KLF5 inhibitor: -12; aSyn 5UTR inh: -43; BaF3 parental: 8; IEC-6 cytotox: 9; Ba/F3 V617F tox: 3

What do the screens show for `Cc1ccc(S(=O)(=O)N2CC(O)C[C@H]2C(=O)OCC(=O)Nc2ccc(N3CCCCC3)cc2)cc1C` (stereo not given in full)?
aSyn 5UTR inh: -29

What do the screens show for `CCN(CC(=O)NCc1cccs1)C(=O)c1ccc(-c2cccc(C(F)(F)F)c2)o1`?
aSyn 5UTR inh: 25

What do the screens show for `Cc1ccc(C(=O)CSC2=C(C#N)C(c3ccco3)C3=C(CCCC3=O)N2)cc1` (stereo not given)?
APP 5UTR inh: 46*; KLF5 inhibitor: 4; aSyn 5UTR inh: 38; BaF3 parental: 4; IEC-6 cytotox: 45*; Ba/F3 V617F tox: 1; IEC-6 tox confirm: 52*

What do the screens show for `O=C(N=Nc1c(O)[nH]c2ccc(Br)cc12)c1ccccc1-n1cccc1`?
APP 5UTR inh: 92*; KLF5 inhibitor: 42; BaF3 parental: 77*; IEC-6 cytotox: 55*; Ba/F3 V617F tox: 77*; IEC-6 tox confirm: 54*

Results for CCOc1cc(CNc2ccc3c(c2)OCCO3)cc(Br)c1OCC ?
APP 5UTR inh: 95*; KLF5 inhibitor: 7; aSyn 5UTR inh: 97*; BaF3 parental: 74*; IEC-6 cytotox: 83*; Ba/F3 V617F tox: 74*; IEC-6 tox confirm: 53*

Results for O=C(Cc1ccc(Cl)cc1)Nc1ccccn1 ?
KLF5 inhibitor: -22; aSyn 5UTR inh: -26; IEC-6 cytotox: -4

How did COc1ccc(/C=N/NC(=O)c2cccc(NC(=O)c3ccccc3Cl)c2)cc1 do in these assays?
KLF5 inhibitor: 45; aSyn 5UTR inh: -99; IEC-6 cytotox: 72*; IEC-6 tox confirm: 50*

Results for CCNc1nc2c(c(=O)n(C)c(=O)n2C)n1Cc1ccc(Cl)cc1 ?
KLF5 inhibitor: 1; aSyn 5UTR inh: -11; IEC-6 cytotox: -3

What do the screens show for `CC(C)CC(=O)NCCCCc1ccccc1`?
APP 5UTR inh: -22; KLF5 inhibitor: -36; aSyn 5UTR inh: 3; BaF3 parental: 6; IEC-6 cytotox: 22*; Ba/F3 V617F tox: 3; IEC-6 tox confirm: 6

Results for Cn1c(CCN2CCCCC2)nc2cc(NC(=O)COc3ccc(Cl)cc3)ccc21 ?
KLF5 inhibitor: -2; aSyn 5UTR inh: 0; IEC-6 cytotox: 0

What do the screens show for `COCCCNC(=S)N/N=C/c1cccc(OC)c1O`?
KLF5 inhibitor: 40; BaF3 parental: 0; IEC-6 cytotox: 60*; Ba/F3 V617F tox: -3; IEC-6 tox confirm: 18

What do the screens show for `S=C(NCCN1CCOCC1)N/N=C/c1cccs1`?
KLF5 inhibitor: -45; aSyn 5UTR inh: 7; IEC-6 cytotox: 30*; IEC-6 tox confirm: -15

What do the screens show for `COc1ccc(-c2cc(C(=O)OCC(=O)N(C)C3CCS(=O)(=O)C3)c3ccccc3n2)cc1OC` (stereo not given)?
APP 5UTR inh: -3; KLF5 inhibitor: -20; aSyn 5UTR inh: -13; BaF3 parental: -7; IEC-6 cytotox: -5; Ba/F3 V617F tox: -4

Results for O=C(CCCCn1c(=O)c2ccccc2n(Cc2ccccc2)c1=O)NC1CCN(Cc2ccccc2)CC1 ?
APP 5UTR inh: -24; KLF5 inhibitor: -20; aSyn 5UTR inh: -4; BaF3 parental: 5; IEC-6 cytotox: -10; Ba/F3 V617F tox: -1

What do the screens show for `CN(Cc1ccccc1)C1=CC(=[N+]2CCCC2)CC(C)(C)C1`?
KLF5 inhibitor: -4; aSyn 5UTR inh: -18; BaF3 parental: 73*; IEC-6 cytotox: 31*; Ba/F3 V617F tox: 94*; IEC-6 tox confirm: 28*

How did CCN(CC)S(=O)(=O)c1cccc(C(=O)NNC(=O)C2=NN(c3ccccc3)C(=O)CC2)c1 do in these assays?
KLF5 inhibitor: -36; aSyn 5UTR inh: 5; IEC-6 cytotox: -6
